KDM4E inh: qHTS Assay for Inhibitors of Human Jumonji Domain Containing 2E (JMJD2E). Lysine-specific demethylase 4E (Homo sapiens), B2RXH2. JMJD2E catalytic domain, FDH-coupled NADH fluorescence (FDH is formaldehyde dehydrogenase). Potency, µM (highest dose often 57.1 µM), hits mostly inhibitors. 230,000 tested, 1.6% active. AID 2147, 2009; further: nearly all actives have a fitted effect of over 50% in size
Target sequence (B2RXH2 1-337 limits assumed): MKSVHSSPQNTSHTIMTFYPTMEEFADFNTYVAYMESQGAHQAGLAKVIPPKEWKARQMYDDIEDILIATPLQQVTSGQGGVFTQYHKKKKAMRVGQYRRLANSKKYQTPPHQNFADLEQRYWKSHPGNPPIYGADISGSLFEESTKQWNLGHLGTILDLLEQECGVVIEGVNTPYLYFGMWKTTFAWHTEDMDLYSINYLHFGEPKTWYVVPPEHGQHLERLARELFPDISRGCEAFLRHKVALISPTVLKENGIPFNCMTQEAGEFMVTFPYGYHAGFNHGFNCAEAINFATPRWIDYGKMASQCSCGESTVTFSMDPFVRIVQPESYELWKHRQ
Sfp PPTase inh: qHTS Assay for Inhibitors of Bacillus subtilis Sfp phosphopantetheinyl transferase (PPTase). 4'-phosphopantetheinyl transferase ffp (Bacillus subtilis), Q9F4F7. Biochemical Sfp PPTase activity, qHTS. Potency, µM, most hits filed as inhibitors. 310,000 tested, 3.5% active; active means well fitted curve in the direction sought with a large enough effect; inconclusive means small, poorly fitted or top-dose-only effect, or another doubt; inactive means no such curve, though single readings can be large; an effect the other way counts as inactive or inconclusive;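 further: the enzyme is Sfp with the accession as filed and its product quenches rhodamine fluorescence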
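Buffer: 50 mM Hepes-Na pH 7.6, 10 mM MgCl2, 0.01% Nonidet P-40, 0.01% BSA. Enzyme 15 nM, pre-exposed to compound 15 min; substrates then added and fluorescence change tracked over 30 min.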
NPSR antag: qHTS Assay for Antagonists of the Neuropeptide S Receptor: cAMP Signal Transduction; Potency, µM (titrated, usually from 38.3 µM), hits mostly inhibitors; CHO-NPSR cells, cAMP TR-FRET, antagonist mode; 220,000 tested, 1% active; AID 1461, 2008; Q6W5P4; active means well fitted curve in the direction sought with a large enough effect; inconclusive means small, poorly fitted or top-dose-only effect, or another doubt; inactive means no such curve, though single readings can be large; an effect the other way counts as inactive or inconclusive; further: nearly all actives have a fitted effect of over 50% in size
FBPA coupling cs: qHTS Assay for Inhibitors of Fructose-1,6-bisphosphate Aldolase from Giardia Lamblia: Coupling assay counterscreen. 290,000 tested, 0.67% active. activity change, negative = inhibition, % at 58.2 µM, hits read low. AID 2472, 2010. coupling enzyme system counterscreen, AmpLite Red fluorescence; in the data active means activity change below about -30%
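Counterscreen lacking aldolase: glyceraldehyde-3-phosphate coupling-enzyme reagent preincubated 10 min at RT with compound (at 57.5 uM final), then substrate/coupling system with AmpLite Red added; fluorescence read at 525/598 nm after 20 min RT.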
ALDH1A1 inh: qHTS Assay for Inhibitors of Aldehyde Dehydrogenase 1 (ALDH1A1); Potency, µM (doses to about 75.3 µM), hits mostly inhibitors; 220,000 tested, 7.3% active; Purified ALDH1A1, NADH fluorescence, propionaldehyde substrate; Aldehyde dehydrogenase 1A1 (Homo sapiens), P00352; AID 1030, 2008
GoLoco inh red: qHTS Assay for Inhibitors of RGS12 GoLoco Motif Activity (Red Fluorophore); Gai1:RGS12 GoLoco peptide FP, rhodamine, 10 min; Potency, µM (top dose mostly 61.6 µM), most hits filed as inhibitors; 230,000 tested, 0.44% active; AID 880, 2007; active means well fitted inhibition curve with a large enough effect, not every such curve was filed as active; inactive means no such curve, though single readings can be large or run the other way; further: nearly all actives have a fitted effect of over 30% in size
Target sequence (P63096 whole entry, looked up): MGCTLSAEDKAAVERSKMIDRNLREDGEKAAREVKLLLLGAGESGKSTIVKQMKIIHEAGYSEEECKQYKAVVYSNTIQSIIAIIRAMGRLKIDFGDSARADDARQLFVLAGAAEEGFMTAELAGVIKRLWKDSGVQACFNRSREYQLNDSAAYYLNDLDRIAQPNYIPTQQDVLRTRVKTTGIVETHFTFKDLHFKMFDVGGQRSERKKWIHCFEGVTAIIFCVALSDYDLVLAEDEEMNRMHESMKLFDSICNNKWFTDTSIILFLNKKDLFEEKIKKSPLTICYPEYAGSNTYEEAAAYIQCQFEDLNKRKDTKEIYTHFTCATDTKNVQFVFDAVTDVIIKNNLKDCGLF
Large screens that a line does not name were inactive; ! = repeats disagree. Shown are actives, neighbours in structure and some others; about 8.5% of the full set was active somewhere. Unless noted, the call rests on the fitted dose curve; in most records, active means well fitted inhibition curve with a large enough effect (not every such curve was filed as active); inconclusive means small, poorly fitted or top-dose-only effect, or another doubt; inactive means no such curve, though single readings can be large or run the other way.

COC(=O)c1[nH]c2ccccc2c1NC(=O)C(C)N1CC(C)OC(C)C1 (configuration not stated)	KDM4E inh inconclusive (no result: ALDH1A1 inh)
CCc1cc2c(nc1CC)CCN(CC/C(C)=N/OC[C@@H](O)[C@@H]1O[C@@H]3OC(C)(C)O[C@@H]3[C@H]1O)C2	none (no result: KDM4E inh, NPSR antag, GoLoco inh red)
CCOC(=O)CSc1nc2cc(C(=O)N3CCC(C(N)=O)CC3)ccc2c(=O)n1-c1ccccc1	none
Cc1cc(NC(=O)c2cc([N+](=O)[O-])cc([N+](=O)[O-])c2)no1	none (no result: ALDH1A1 inh)
O=C(c1sc2ccccc2c1Cl)N1CCN(c2ccc(F)cc2)CC1	Sfp PPTase inh inconclusive, ALDH1A1 inh inconclusive
N#C/C(=C\c1cccc(O)c1)c1nc2ccccc2o1	KDM4E inh inconclusive, Sfp PPTase inh 79.4µM, NPSR antag inconclusive (no result: ALDH1A1 inh)
O=c1cc(-c2ccc(O)c(O)c2)oc2ccccc12	KDM4E inh 8.91µM, ALDH1A1 inh 25.1µM (no result: NPSR antag)
CCCS(=O)(=O)c1nc(S(=O)(=O)c2ccc(C)cc2)c(NCCCN2CCCC2=O)s1	none (no result: KDM4E inh, NPSR antag, ALDH1A1 inh, GoLoco inh red)
COc1cccc(NC(=O)CN2C(=O)NC(C)(c3ccc(C)cc3)C2=O)c1 (configuration not stated)	none (no result: KDM4E inh, NPSR antag, ALDH1A1 inh, GoLoco inh red)
Nc1nc(Sc2ccc([N+](=O)[O-])c3nonc23)c2[nH]cnc2n1	ALDH1A1 inh 2µM, GoLoco inh red 1.6µM (no result: KDM4E inh, Sfp PPTase inh, NPSR antag, FBPA coupling cs)
O=C(NCc1cccnc1)c1ccc2c(c1)N(Cc1ccccc1)CCS2	KDM4E inh inconclusive, Sfp PPTase inh 50µM, ALDH1A1 inh inconclusive
Brc1nc(Br)n(Cc2ccccc2)n1	none
Cn1c(=O)c2c(nc(N/N=C/c3ccco3)n2C)n(C)c1=O	Sfp PPTase inh 18µM
Cn1cccc1/C=N/NC(=O)CSc1nc2ccccc2[nH]1	none
CC(C)(C)c1ccc(C(=O)NC(=S)Nc2ccc(N3CCOCC3)cc2)cc1	ALDH1A1 inh 10µM
Cc1cc(C)n(C(=O)CNc2ccc(C)c(C)c2)n1	ALDH1A1 inh 25µM
O=C(c1ccccc1)C1CCN(C(=O)C2CCC(=O)N(Cc3ccccc3F)C2)CC1 (configuration not stated)	none (no result: KDM4E inh, NPSR antag, ALDH1A1 inh, GoLoco inh red)
COc1cc(OC)cc(-n2nnnc2SCC(=O)N2CCCc3ccccc32)c1	ALDH1A1 inh 2.8µM
O=C1N=c2ccccc2=C1c1sc(Nc2cccc(O)c2)nc1O	none (no result: KDM4E inh, NPSR antag, ALDH1A1 inh, GoLoco inh red)
CCc1ccc(NC(=S)Nc2cccc3cnccc23)cc1	KDM4E inh inconclusive, Sfp PPTase inh 22.4µM, FBPA coupling cs -49.2, ALDH1A1 inh 11.2µM
CN(C)c1ccc(CC(=O)c2nc3ccccc3s2)cc1	Sfp PPTase inh inconclusive, ALDH1A1 inh 7.08µM
O=C1CCC/C1=C/Nc1ccc(Cl)cc1	none
O=C(c1cnn(-c2cccc(F)c2)c1)c1ccccc1O	none (no result: KDM4E inh, NPSR antag, ALDH1A1 inh, GoLoco inh red)
CCc1nc(CN2CCCC(C(=O)c3ccc4c5c(cccc35)CC4)C2)c(C)[nH]1 (configuration not stated)	KDM4E inh inconclusive, ALDH1A1 inh inconclusive
COc1ccc(OC)c(C(=O)CSc2nnc(Cc3cccs3)n2C)c1	KDM4E inh inconclusive, Sfp PPTase inh 45µM, ALDH1A1 inh 22µM
Cc1onc(NC(=O)CSCC(=O)O)c1Br	KDM4E inh inconclusive
O=C(NC1CCC(O)CC1)c1cccc2cccnc12 (configuration not stated)	none (no result: KDM4E inh, NPSR antag, ALDH1A1 inh, GoLoco inh red)
CC(c1ccccc1)n1c(-c2cccs2)nc2c(c(=O)c3ccccc3n2C)c1=O (configuration not stated)	Sfp PPTase inh 79µM (no result: ALDH1A1 inh)
CC(C)(C)C(=O)NC(=S)Nc1ccc(Cc2ccncc2)cc1	none (no result: KDM4E inh, NPSR antag, ALDH1A1 inh, GoLoco inh red)
COCCN1C(=O)C(CC(=O)Nc2ccc(C(C)=O)cc2)SC1=Nc1ccccc1 (configuration not stated)	none
COc1ccccc1C(=O)Nc1ccc(C(=O)Nc2ccccc2C(=O)O)cc1	none (no result: KDM4E inh, NPSR antag, FBPA coupling cs, ALDH1A1 inh, GoLoco inh red)
COc1cc(OC)cc(-c2n[nH]c(=S)n2-c2ccc3c(c2)OCO3)c1	KDM4E inh inconclusive, Sfp PPTase inh inconclusive
O=S(=O)(Nc1ccc(S(=O)(=O)N2CCCCC2)cc1)c1ccc(Br)s1	ALDH1A1 inh 1.41µM
CC(=O)NC(c1ccccc1)c1cc([N+](=O)[O-])c2cccnc2c1O (configuration not stated)	KDM4E inh 16µM, Sfp PPTase inh 2.2µM, ALDH1A1 inh inconclusive
COc1ccc(CC(=S)N2CCOCC2)cc1	Sfp PPTase inh 15.8µM, ALDH1A1 inh 8.91µM
O=C(O)c1cccc(-n2cccc2/C=C\[N+](=O)[O-])c1	KDM4E inh 14µM, ALDH1A1 inh inconclusive
CN1c2ccsc2C(O)=C(C(=S)Nc2ccc(F)c(Cl)c2)S1(=O)=O	KDM4E inh inconclusive, Sfp PPTase inh 50µM, ALDH1A1 inh 9.5µM
O=C(Cn1nnc(-c2cc(C(F)(F)F)cc(C(F)(F)F)c2)n1)NNC(=S)Nc1ccc(Cl)cc1	KDM4E inh inconclusive, ALDH1A1 inh 1.3µM
CCOC(=O)C1=C(C)NC(=S)NC1c1cccc(O)c1 (configuration not stated)	ALDH1A1 inh 1.1µM (no result: NPSR antag)
COc1ccc(N(C(=O)CSCC(=O)Nc2cc(C)on2)C(C(=O)NC2CCCCC2)c2ccc(O)c(O)c2)cc1 (configuration not stated)	KDM4E inh 11µM
CCOc1cc(/C=C2\CCCc3c2nc2ccccc2c3C(=O)O)ccc1OC	Sfp PPTase inh 10µM (no result: KDM4E inh, NPSR antag, ALDH1A1 inh, GoLoco inh red)
Fc1ccc(-n2[nH]nnc2=S)cc1N1CCCC1	KDM4E inh inconclusive, Sfp PPTase inh 79.4µM, ALDH1A1 inh 14.1µM
COc1ccc(-c2csc(NC(=O)Cc3ccccc3)n2)cc1OC	none (no result: KDM4E inh, NPSR antag, ALDH1A1 inh, GoLoco inh red)
CCN(CC(=O)NCCN1CCOCC1)S(=O)(=O)c1ccc(F)cc1	none (no result: KDM4E inh, NPSR antag, ALDH1A1 inh, GoLoco inh red)
COc1ccc(-c2csc(Nc3ccccc3)n2)cc1	ALDH1A1 inh inconclusive
Cc1onc(-c2ccccc2)c1C(=O)NC(=S)NNC(=O)c1ccc(O)cc1	ALDH1A1 inh inconclusive
Cc1cc(C)n(-c2ncccc2[N+](=O)[O-])n1	none
Cc1cc(C)n(C(=O)CCCC(=O)n2nc(C)cc2C)n1	none
COc1cccc2c1C(=O)c1c(O)c3c(c(O)c1C2=O)C[C@@](O)(C(=O)CO)C[C@@H]3O[C@@H]1C[C@H](N)[C@H](O)[C@H](C)O1	KDM4E inh 22µM, ALDH1A1 inh 20µM, GoLoco inh red 11µM (no result: NPSR antag)
CCOC(=O)C1(CCCc2ccccc2)CCN(S(=O)(=O)N(C)C)CC1	none (no result: KDM4E inh, NPSR antag, ALDH1A1 inh, GoLoco inh red)
CCC(=O)Nc1nnc(-c2cccs2)s1	KDM4E inh inconclusive, ALDH1A1 inh inconclusive
O=C(COc1cccc(F)c1)N[C@@H](Cc1ccccc1)c1nc2ccccc2[nH]1	none
Cc1noc(NS(=O)(=O)c2ccc(N/C=C\C(=O)c3cccc4ccccc34)cc2)c1C	Sfp PPTase inh 79.4µM, ALDH1A1 inh 3.98µM
CCc1ccccc1NC(=O)CCc1c(C)nc(SC)nc1C	none (no result: KDM4E inh, NPSR antag, ALDH1A1 inh, GoLoco inh red)
NC(=O)C1CCCN(C(=O)c2ccc(Cl)cc2)C1 (configuration not stated)	none
O=C(CN1CCN(Cc2cccc3ccccc23)CC1)NCCc1ccccc1	none (no result: KDM4E inh, NPSR antag, ALDH1A1 inh, GoLoco inh red)

Assay outcomes from PubChem.
